# Data taken from ChEMBL document CHEMBL4513216, “Probing the Open Global Health Chemical Diversity Library for Multistage-Active Starting Points for Next-Generation Antimalarials” (ACS Infect Dis, 2020).
# Out of some 69,000 compounds screened, about 8,600 (12%) showed an effect of 50% or more. For the sample, strong results were picked, then their nearest neighbours and some compounds at random.
# Tested on: Plasmodium berghei
# Assay: Screen against P. berghei liver stage (PbLuc), transformed with Luciferase, at 10uM
# Type: functional, HepG2
# Settings: tested at 10 uM
row,Compound,INHIBITION [%]
1,CNC(=O)CCc1cc(C)nc(C2CCN(C(=O)CN(C)C)CC2)c1,4.9
2,Cn1cccc1C(=O)N1CC[C@H]2[C@H]1CCN2CC1CCOCC1,27.5
3,Brc1cc(CNCc2nnc3n2CCC3)cs1,13.9
4,c1ccc(OCc2nnc3n2CCN(CC2CCOCC2)C3)nc1,43.2
5,Cc1nc(C)c(C)c(NCCSc2ccccn2)n1,60.2
6,COC(=O)N1CCc2ccc(NC(=O)c3cn(C)nn3)cc2C1,-28.4
7,COCCN1CCC2(CC1)CN(CCn1cccn1)C(=O)CO2,23.3
8,O=C(c1cnco1)N1C[C@@H](O)[C@H](Oc2cccc(F)c2)C1,5.11
9,CCCS(=O)(=O)N1C[C@@H]2CN(Cc3cnn(C)c3)CCO[C@@H]2C1,65.6
10,COCCc1noc(CN2CC(n3nc(C)cc3C)C2)n1,-57.4
11,COc1ccc(CN2CCn3cc(CN4CCN(C)CC4)nc3C2)cc1,40.4
12,O=C(COCC(F)(F)C(F)F)N1CCC(c2ncc[nH]2)CC1,40.6
13,CCC(C)N(C)CCNC(=O)c1ccccc1OCCOC (centres undefined),8.64
14,CC(C)N(C)C(=O)c1ccc(CNc2cncc(Cl)n2)cc1,32.9
15,CNC(=O)[C@@H]1C[C@@H](NC(=O)Cc2nonc2C)CN1Cc1sccc1C,51.5
16,Cc1nnc2n1CCN(Cc1ncc(-c3ccccc3)o1)C2,-25.4
17,COCCN1CCC(CN(Cc2ccncc2)C2CCC2)CC1,43.7
18,Cc1nc(C(C)C)sc1C(=O)NS(=O)(=O)c1ccc(C#N)cc1,39.5
19,CCOC(=O)C1(O)CCN(C(=O)Nc2ccc(CC)cc2)CC1,-62.8
20,COc1ccc(C)cc1-n1cnnc1CC1CCNCC1,64.6
21,CC(O)CN(C(=O)NC1CCN(CC2CCCCC2)CC1)C(C)C (centres undefined),21.2
22,CC(C)c1cc(C(=O)N2CCCC(n3cncn3)C2)n[nH]1 (centres undefined),15.6
23,CCN(Cc1ncc(C(C)(C)C)o1)Cc1ccccc1C,53.3
24,O=C(Nc1ncnc2c1CCC2)c1ccc2c(c1)OCO2,-19.7
25,Cc1cc(S(=O)(=O)N2CC[C@@H](O)C2)c(Cl)cc1F,-46.4
26,CCC(CNC(=O)c1ccccn1)N1CCc2ccccc2C1 (centres undefined),40.5
27,Cc1ccnc(C2CN(c3ccnc(C)n3)C2)n1,28.6

row,Compound,INHIBITION [%]
1,CNC(=O)N1CCc2nc(C(=O)NCc3cccc(OC)c3)sc2CC1,70.7
2,CNC(=O)N1CC[C@@H]2CN(Cc3ccccc3)S(=O)(=O)[C@@H]2CC1,23.1
3,Cn1cccc1CN1CCc2c(nc(-c3ccccn3)[nH]c2=O)C1,6.32
4,Cc1n[nH]c(C)c1CCNC(=O)C1CCCN(CC(N)=O)C1 (centres undefined),74.4
5,CCOCCCNC(=O)c1cn(CC)nc1C,11.8
6,Cc1nc(COCC2CN(C(N)=O)Cc3nccn3C2)cs1 (centres undefined),40.5
7,O=C(c1cccnc1SCc1ccccc1)N1CC[C@@H](O)C1,-34
8,COc1ncccc1NC(=O)N(Cc1ccccn1)C1CC1,-47.6
9,COCC(=O)N1CC[C@@H](N2CCOCC2)[C@@H]1Cc1cccnc1,27.6
10,Cn1cccc1CN1CCC2(CC1)CN(c1ccccc1)C(=O)CO2,-19.5
11,CN(C)CCNC(=O)[C@H]1C[C@H]2CN(C(=O)NCc3ccccc3)C[C@@H]1O2,-0.27
12,COc1ccc(-c2cc3nc(CCNC(=O)C4CC4)nn3cn2)cc1,8.915
13,O=C(c1ccsc1)N1CCc2ncc(Cn3cncn3)n2CC1,62.5
14,COc1cc(C2c3c(n[nH]c3C)N=C3COC(=O)C32)cc(Br)c1O (centres undefined),62.3
15,CCc1nnc(Nc2cc(C)nc(C3CN(C(C)=O)CCO3)c2)s1 (centres undefined),-4.25
16,CO[C@@H]1CCC[C@@H](NC(=O)c2cccc(F)c2)[C@H]1O,28.2
17,COc1ccc(C(C)C)cc1C1CC(=O)NCc2nc(N(C)C)sc21 (centres undefined),52.2
18,COCCN1C(=O)C[C@H]2[C@H]1CCN2Cc1cccc(C#N)c1,33.5
19,CNC(=O)c1ccc(OC2CCN(S(C)(=O)=O)CC2)c(Cl)c1,-22.1
20,CCc1nc(CNc2cc(Cl)ccc2OCC2CCCO2)no1 (centres undefined),93.1
21,CCc1noc(-c2cccc(OCC(=O)NC(C)C)c2)n1,48.7
22,CC(C)c1n[nH]c(C2CN(C(=O)c3cc(Cl)c[nH]3)CCO2)n1 (centres undefined),-17.4
23,Cn1cc(C(=O)NC[C@@H]2OC[C@H]3CN(Cc4ccco4)CC[C@H]32)cn1,-1.53
24,O=C(C1CCOC1)N1CC[C@@H](O)[C@@H]1Cc1ccccc1 (some centres undefined),10.7
25,Cc1noc(CN(C)CC(c2cccs2)N2CCOCC2)n1 (centres undefined),35.9
26,O=C1NCC(C(=O)Nc2ncc(Cc3ccc(F)cc3)s2)N1 (centres undefined),26.5
27,N[C@H]1CN(C(=O)c2ccc(Cl)cc2F)C[C@@H]1C1CC1,25.7
